Assay results published in the supplement of paper PMC4022240.
± gives the standard deviation.

What was measured:
Experiment in all cases: peptide microarray binding signal (635 nm), min-max normalized on array (fraction of array maximum); higher = stronger binding
[1] = target: T1, HaloTag-ATRX ADD domain (163-292)
T1 chain: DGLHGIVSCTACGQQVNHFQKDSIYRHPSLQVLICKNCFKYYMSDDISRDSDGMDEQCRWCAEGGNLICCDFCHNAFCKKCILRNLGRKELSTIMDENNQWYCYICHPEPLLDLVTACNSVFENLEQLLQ
Procedure, shortened: (§1)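 For each library, binding signal was taken as the triplicate-spot mean intensity and then min-max scaled. Spots of histone 13-mer peptide–cellulose conjugates on nitrocellulose, printed in triplicate with a Cy3 tracer, were probed for 1 h at 4°C with either biotin-labelled HaloTag reader fusions (10 nM to 1 μM) and streptavidin-Alexa Fluor 647 or rabbit histone antibodies (1:10,000 to 1:2,000) and anti-rabbit Alexa 647. Readout at 635 nm came from an Axon GenePix 4000B.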

[2] = target: HaloTag-ING2 PHD (mouse Ing2 200-280)
Procedure, shortened: as §1

[3] = target: anti-H3K4me3 antibody ab8580
Procedure, shortened: as §1

[4] = target: anti-H3K9me3 antibody ab8898
Procedure, shortened: as §1

[5] = peptide region: H3 30-42, peptide modifications: H3T32ph, binder concentration: 1:2,000 dilution
[6] = peptide region: H3 30-42, peptide modifications: H3T32ph, binder concentration: 1:10,000 dilution
[7] = peptide region: H3 30-42, peptide modifications: H3K36me3 H3K37me2, binder concentration: 1:2,000 dilution
[8] = peptide region: H3 30-42, peptide modifications: H3K36me3 H3K37me2, binder concentration: 1:10,000 dilution
[9] = peptide region: H3 50-62, peptide modifications: H3K56me2 H3T58ph, binder concentration: 1:2,000 dilution
[10] = peptide region: H3 50-62, peptide modifications: H3K56me2 H3T58ph, binder concentration: 1:10,000 dilution
[11] = peptide region: H3 30-42, peptide modifications: H3T32ph H3K36me2, binder concentration: 1:2,000 dilution
[12] = peptide region: H3 30-42, peptide modifications: H3T32ph H3K36me2, binder concentration: 1:10,000 dilution
[13] = peptide region: H3 50-62, peptide modifications: H3K56me1 H3S57ph, binder concentration: 1:2,000 dilution
[14] = peptide region: H3 50-62, peptide modifications: H3K56me1 H3S57ph, binder concentration: 1:10,000 dilution
[15] = peptide region: H3 30-42, peptide modifications: H3T32ph H3K36me1, binder concentration: 1:2,000 dilution
[16] = peptide region: H3 30-42, peptide modifications: H3T32ph H3K36me1, binder concentration: 1:10,000 dilution
[17] = peptide region: H3 30-42, peptide modifications: H3T32ph H3K36me3, binder concentration: 1:2,000 dilution
[18] = peptide region: H3 30-42, peptide modifications: H3T32ph H3K36me3, binder concentration: 1:10,000 dilution
[19] = peptide region: H3 50-62, peptide modifications: H3K56ac, binder concentration: 1:2,000 dilution
[20] = peptide region: H3 50-62, peptide modifications: H3K56ac, binder concentration: 1:10,000 dilution
[21] = peptide region: H3 50-62, peptide modifications: H3K56me2, binder concentration: 1:2,000 dilution
[22] = peptide region: H3 50-62, peptide modifications: H3K56me2, binder concentration: 1:10,000 dilution
[23] = peptide region: H3 30-42, peptide modifications: H3K37me1, binder concentration: 1:2,000 dilution
[24] = peptide region: H3 30-42, peptide modifications: H3K37me1, binder concentration: 1:10,000 dilution

Binder: PATGGVKKPHRYR [H3 30-42 P A Tph G G V K K P H R Y R]
- peptide microarray binding signal ([1]; peptide region: H3 30-42, peptide modifications: H3T32ph, binder concentration: 50 nM): 0.004984 ± 4.8e-05
- peptide microarray binding signal ([1]; peptide region: H3 30-42, peptide modifications: H3T32ph, binder concentration: 500 nM): 0.0106 ± 0.00088
- peptide microarray binding signal ([2]; peptide region: H3 30-42, peptide modifications: H3T32ph, binder concentration: 10 nM): 0.00812 ± 0.00079
- peptide microarray binding signal ([2]; peptide region: H3 30-42, peptide modifications: H3T32ph, binder concentration: 100 nM): 0.0157 ± 0.0015
- peptide microarray binding signal [3, 5]: 0.00115 ± 3.8e-05
- peptide microarray binding signal [3, 6]: 0.001484 ± 1.4e-05
- peptide microarray binding signal [4, 5]: 0.000574 ± 2.6e-05
- peptide microarray binding signal [4, 6]: 0.0011 ± 1.1e-05

Binder: PATGGVKKPHRYR [H3 30-42 P A T G G V Kme3 Kme2 P H R Y R]
- peptide microarray binding signal ([1]; peptide region: H3 30-42, peptide modifications: H3K36me3 H3K37me2, binder concentration: 50 nM): 0.002539 ± 1.1e-05
- peptide microarray binding signal ([1]; peptide region: H3 30-42, peptide modifications: H3K36me3 H3K37me2, binder concentration: 500 nM): 0.00462 ± 0.00097
- peptide microarray binding signal ([2]; peptide region: H3 30-42, peptide modifications: H3K36me3 H3K37me2, binder concentration: 10 nM): 0.00471 ± 0.0004
- peptide microarray binding signal ([2]; peptide region: H3 30-42, peptide modifications: H3K36me3 H3K37me2, binder concentration: 100 nM): 0.00347 ± 0.00061
- peptide microarray binding signal [3, 7]: 0.00132 ± 0.00026
- peptide microarray binding signal [3, 8]: 0.00805 ± 0.0039
- peptide microarray binding signal [4, 7]: 0.00571 ± 0.0035
- peptide microarray binding signal [4, 8]: 0.00363 ± 0.00092

Binder: EIRRYQKSTELLI [H3 50-62 E I R R Y Q Kme2 S Tph E L L I]
- peptide microarray binding signal ([1]; peptide region: H3 50-62, peptide modifications: H3K56me2 H3T58ph, binder concentration: 50 nM): 0.00116 ± 2.9e-05
- peptide microarray binding signal ([1]; peptide region: H3 50-62, peptide modifications: H3K56me2 H3T58ph, binder concentration: 500 nM): 0.00181 ± 4.2e-05
- peptide microarray binding signal ([2]; peptide region: H3 50-62, peptide modifications: H3K56me2 H3T58ph, binder concentration: 10 nM): 0.00286 ± 0.00011
- peptide microarray binding signal ([2]; peptide region: H3 50-62, peptide modifications: H3K56me2 H3T58ph, binder concentration: 100 nM): 0.000992 ± 1.1e-05
- peptide microarray binding signal [3, 9]: 0.000415 ± 1.5e-05
- peptide microarray binding signal [3, 10]: 0.000456 ± 4.9e-06
- peptide microarray binding signal [4, 9]: 0.00199 ± 0.00011
- peptide microarray binding signal [4, 10]: 0.000923 ± 1.9e-05

Binder: PATGGVKKPHRYR [H3 30-42 P A Tph G G V Kme2 K P H R Y R]
- peptide microarray binding signal ([1]; peptide region: H3 30-42, peptide modifications: H3T32ph H3K36me2, binder concentration: 50 nM): 0.00313 ± 0.0002
- peptide microarray binding signal ([1]; peptide region: H3 30-42, peptide modifications: H3T32ph H3K36me2, binder concentration: 500 nM): 0.00695 ± 0.00032
- peptide microarray binding signal ([2]; peptide region: H3 30-42, peptide modifications: H3T32ph H3K36me2, binder concentration: 10 nM): 0.0113 ± 0.00095
- peptide microarray binding signal ([2]; peptide region: H3 30-42, peptide modifications: H3T32ph H3K36me2, binder concentration: 100 nM): 0.0184 ± 0.00072
- peptide microarray binding signal [3, 11]: 0.00266 ± 8.2e-05
- peptide microarray binding signal [3, 12]: 0.00262 ± 0.00017
- peptide microarray binding signal [4, 11]: 0.00142 ± 7.1e-05
- peptide microarray binding signal [4, 12]: 0.00127 ± 1.3e-05

Binder: EIRRYQKSTELLI [H3 50-62 E I R R Y Q Kme Sph T E L L I]
- peptide microarray binding signal ([1]; peptide region: H3 50-62, peptide modifications: H3K56me1 H3S57ph, binder concentration: 50 nM): 0.00125 ± 3.7e-05
- peptide microarray binding signal ([1]; peptide region: H3 50-62, peptide modifications: H3K56me1 H3S57ph, binder concentration: 500 nM): 0.00143 ± 2.3e-05
- peptide microarray binding signal ([2]; peptide region: H3 50-62, peptide modifications: H3K56me1 H3S57ph, binder concentration: 10 nM): 0.00209 ± 2.4e-05
- peptide microarray binding signal ([2]; peptide region: H3 50-62, peptide modifications: H3K56me1 H3S57ph, binder concentration: 100 nM): 0.00085 ± 2.5e-05
- peptide microarray binding signal [3, 13]: 0.000264 ± 7.4e-06
- peptide microarray binding signal [3, 14]: 0.000342 ± 3.8e-06
- peptide microarray binding signal [4, 13]: 0.000861 ± 8.7e-05
- peptide microarray binding signal [4, 14]: 0.000519 ± 5.6e-06

Binder: PATGGVKKPHRYR [H3 30-42 P A Tph G G V Kme K P H R Y R]
- peptide microarray binding signal ([1]; peptide region: H3 30-42, peptide modifications: H3T32ph H3K36me1, binder concentration: 50 nM): 0.00552 ± 0.00021
- peptide microarray binding signal ([1]; peptide region: H3 30-42, peptide modifications: H3T32ph H3K36me1, binder concentration: 500 nM): 0.00914 ± 0.00072
- peptide microarray binding signal ([2]; peptide region: H3 30-42, peptide modifications: H3T32ph H3K36me1, binder concentration: 10 nM): 0.00871 ± 0.00013
- peptide microarray binding signal ([2]; peptide region: H3 30-42, peptide modifications: H3T32ph H3K36me1, binder concentration: 100 nM): 0.0167 ± 0.0011
- peptide microarray binding signal [3, 15]: 0.00193 ± 0.00024
- peptide microarray binding signal [3, 16]: 0.00257 ± 0.00014
- peptide microarray binding signal [4, 15]: 0.00118 ± 0.00016
- peptide microarray binding signal [4, 16]: 0.00144 ± 0.00011

Binder: PATGGVKKPHRYR [H3 30-42 P A Tph G G V Kme3 K P H R Y R]
- peptide microarray binding signal ([1]; peptide region: H3 30-42, peptide modifications: H3T32ph H3K36me3, binder concentration: 50 nM): 0.00426 ± 9.2e-05
- peptide microarray binding signal ([1]; peptide region: H3 30-42, peptide modifications: H3T32ph H3K36me3, binder concentration: 500 nM): 0.00686 ± 0.00012
- peptide microarray binding signal ([2]; peptide region: H3 30-42, peptide modifications: H3T32ph H3K36me3, binder concentration: 10 nM): 0.00925 ± 0.00068
- peptide microarray binding signal ([2]; peptide region: H3 30-42, peptide modifications: H3T32ph H3K36me3, binder concentration: 100 nM): 0.0248 ± 0.0061
- peptide microarray binding signal [3, 17]: 0.0335 ± 0.008
- peptide microarray binding signal [3, 18]: 0.0116 ± 0.0022
- peptide microarray binding signal [4, 17]: 0.0489 ± 0.013
- peptide microarray binding signal [4, 18]: 0.0155 ± 0.0012

Binder: EIRRYQKSTELLI [H3 50-62 E I R R Y Q Kac S T E L L I]
- peptide microarray binding signal ([1]; peptide region: H3 50-62, peptide modifications: H3K56ac, binder concentration: 50 nM): 0.0121 ± 0.00021
- peptide microarray binding signal ([1]; peptide region: H3 50-62, peptide modifications: H3K56ac, binder concentration: 500 nM): 0.0135 ± 0.0015
- peptide microarray binding signal ([2]; peptide region: H3 50-62, peptide modifications: H3K56ac, binder concentration: 10 nM): 0.00913 ± 0.00065
- peptide microarray binding signal ([2]; peptide region: H3 50-62, peptide modifications: H3K56ac, binder concentration: 100 nM): 0.0108 ± 0.00062
- peptide microarray binding signal [3, 19]: 0.0016 ± 0.00024
- peptide microarray binding signal [3, 20]: 0.00211 ± 0.00015
- peptide microarray binding signal [4, 19]: 0.00222 ± 0.00049
- peptide microarray binding signal [4, 20]: 0.00173 ± 6.6e-05

Binder: EIRRYQKSTELLI [H3 50-62 E I R R Y Q Kme2 S T E L L I]
- peptide microarray binding signal ([1]; peptide region: H3 50-62, peptide modifications: H3K56me2, binder concentration: 50 nM): 0.01 ± 0.00043
- peptide microarray binding signal ([1]; peptide region: H3 50-62, peptide modifications: H3K56me2, binder concentration: 500 nM): 0.0165 ± 0.0014
- peptide microarray binding signal ([2]; peptide region: H3 50-62, peptide modifications: H3K56me2, binder concentration: 10 nM): 0.0135 ± 0.0033
- peptide microarray binding signal ([2]; peptide region: H3 50-62, peptide modifications: H3K56me2, binder concentration: 100 nM): 0.00624 ± 0.00068
- peptide microarray binding signal [3, 21]: 0.000868 ± 0.00013
- peptide microarray binding signal [3, 22]: 0.00171 ± 8.6e-05
- peptide microarray binding signal [4, 21]: 0.00953 ± 0.00056
- peptide microarray binding signal [4, 22]: 0.00323 ± 0.0002

Binder: PATGGVKKPHRYR [H3 30-42 P A T G G V K Kme P H R Y R]
- peptide microarray binding signal ([1]; peptide region: H3 30-42, peptide modifications: H3K37me1, binder concentration: 50 nM): 0.0106 ± 0.00056
- peptide microarray binding signal ([1]; peptide region: H3 30-42, peptide modifications: H3K37me1, binder concentration: 500 nM): 0.0245 ± 0.0059
- peptide microarray binding signal ([2]; peptide region: H3 30-42, peptide modifications: H3K37me1, binder concentration: 10 nM): 0.0491 ± 0.0011
- peptide microarray binding signal ([2]; peptide region: H3 30-42, peptide modifications: H3K37me1, binder concentration: 100 nM): 0.0698 ± 0.0049
- peptide microarray binding signal [3, 23]: 0.0068 ± 0.00068
- peptide microarray binding signal [3, 24]: 0.00765 ± 0.00036
- peptide microarray binding signal [4, 23]: 0.00234 ± 4.8e-05
- peptide microarray binding signal [4, 24]: 0.00225 ± 5.4e-05
